Read-out in assay [1]: Thrombomodulin, THBD (gene 7056)
Briefly: BSK_CASM3C_Thrombomodulin: BioMAP Diversity Plus: CASM3C Assay for Thrombomodulin Biomarker Activity (AID 2283051).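 Further: thrombomodulin protein level measured by ELISA 24 h after dosing.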 The following applies: primary human coronary artery smooth muscle cells; actives raise or lower the signal.

Read-out in assay [2]: Tissue Factor, F3 (gene 2152)
Description: BSK_CASM3C_TissueFactor: BioMAP Diversity Plus: CASM3C Assay for Tissue Factor Biomarker Activity (AID 2283052).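 Further: cell surface tissue factor protein level read by ELISA.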 The following applies: primary human coronary artery smooth muscle cells; actives raise or lower the signal.

Read-out in assay [3]: Interferon-gamma inducible Protein 10 (IP10), CXCL10 (gene 3627)
Description: BSK_hDFCGF_IP10: BioMAP Diversity Plus: hDFCGF Assay for Interferon-gamma inducible Protein 10 (IP10) Biomarker Activity (AID 2283053). Conditions: primary human foreskin fibroblasts; actives raise or lower the signal. Put shortly: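 ELISA read-out of IP-10 (CXCL10) from primary human skin fibroblasts, 24 h after compound addition. Gain or loss of signal versus DMSO baseline, bidirectional curve fitting.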

Read-out in assay [4]: Urokinase-type plasminogen activator receptor (uPAR), PLAUR (gene 5329)
Briefly: BSK_CASM3C_uPAR: BioMAP Diversity Plus: CASM3C Assay for Urokinase-type plasminogen activator receptor (uPAR) Biomarker Activity (AID 2283054).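 Further: cell-surface uPAR protein level quantified by ELISA.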 The following applies: primary human coronary artery smooth muscle cells; actives raise or lower the signal.

Read-out in assay [5]: Vascular cell adhesion molecule 1 (VCAM1), VCAM1 (gene 7412)
Briefly: BSK_CASM3C_VCAM1: BioMAP Diversity Plus: CASM3C Assay for Vascular cell adhesion molecule 1 (VCAM1) Biomarker Activity (AID 2283055).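 Further: VCAM-1 protein level quantified by ELISA on the cells.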 Conditions: primary human coronary artery smooth muscle cells; actives raise or lower the signal.

Read-out in assay [6]: Collagen III, COL3A1 (gene 1281)
Description: BSK_hDFCGF_CollagenIII: BioMAP Diversity Plus: hDFCGF Assay for Collagen III Biomarker Activity (AID 2283056). The following applies: primary human foreskin fibroblasts; actives raise or lower the signal. An outline of the steps:
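Human foreskin primary fibroblasts were exposed to test chemicals for 24 h, after which collagen III was quantified by ELISA. Activity was fitted bidirectionally against DMSO as negative control and baseline.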

Read-out in assay [7]: Epidermal growth factor receptor (EGFR), EGFR (gene 1956)
Briefly: BSK_hDFCGF_EGFR: BioMAP Diversity Plus: hDFCGF Assay for Epidermal growth factor receptor (EGFR) Biomarker Activity (AID 2283057). The following applies: primary human foreskin fibroblasts; actives raise or lower the signal. An outline of the steps: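 ELISA readout of EGFR on human dermal fibroblasts (primary foreskin cells), 24 h post-dosing; bidirectional curve fit vs DMSO baseline, gain or loss of signal scored.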

Read-out in assay [8]: Interleukin-8 (IL8), CXCL8 (gene 3576)
Description: BSK_hDFCGF_IL8: BioMAP Diversity Plus: hDFCGF Assay for Interleukin-8 (IL8) Biomarker Activity (AID 2283058). The following applies: primary human foreskin fibroblasts; actives raise or lower the signal. An outline of the steps: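 hDFCGF human dermal fibroblasts; 24 h chemical exposure; IL-8 by ELISA; bidirectional curve fit vs DMSO baseline; gain or loss of signal scored.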

The nature of assay [9]: BSK_hDFCGF_Proliferation: Cell Proliferation Assessment in the BioMAP Diversity Plus: hDFCGF Assay (AID 2283059).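 Further: curves fitted for both rise and fall of signal versus DMSO baseline.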 Conditions: primary human foreskin fibroblasts. An outline of the steps: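 Sub-confluent human foreskin fibroblast cultures receive test chemical […]. Relative cell number is quantified by sulforhodamine B staining (0.1%, after 10% TCA fixation) at 560 nm, with bidirectional fitting referenced to DMSO.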

Read-out in assay [10]: Macrophage colony-stimulating factor (MCSF), CSF1 (gene 1435)
Briefly: BSK_hDFCGF_MCSF: BioMAP Diversity Plus: hDFCGF Assay for Macrophage colony-stimulating factor (MCSF) Biomarker Activity (AID 2283060). Conditions: primary human foreskin fibroblasts; actives raise or lower the signal. An outline of the steps: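 Human foreskin primary fibroblasts were treated with test chemical for 24 h, and M-CSF was then measured by ELISA. Data were fitted bidirectionally against DMSO as the negative control and activity baseline.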

Assay [11] can be described thus: BSK_hDFCGF_SRB: Viability Assessment in the BioMAP Diversity Plus: hDFCGF Assay (AID 2283061).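 Further: cells exposed to compound for 24 h before the read.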 Conditions: primary human foreskin fibroblasts. Put shortly: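 Human foreskin primary fibroblasts were treated with compound and assessed 24 h after dosing. Total protein was measured by sulforhodamine B staining (0.1% SRB after 10% TCA fixation, 560 nm read) as a cytotoxicity marker, with bidirectional fitting against DMSO baseline.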

Read-out in assay [12]: Monokine induced gamma interferon (MIG), CXCL9 (gene 4283)
Briefly: BSK_hDFCGF_MIG: BioMAP Diversity Plus: hDFCGF Assay for Monokine induced gamma interferon (MIG) Biomarker Activity (AID 2283063). Conditions: primary human foreskin fibroblasts; actives raise or lower the signal. An outline of the steps: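 ELISA read-out of MIG from primary human dermal fibroblasts 24 h post-dosing. Gain or loss of signal fitted bidirectionally, DMSO as baseline.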

Read-out in assay [13]: Matrix Metallopeptidase 1 (MMP1), MMP1 (gene 4312)
Briefly: BSK_hDFCGF_MMP1: BioMAP Diversity Plus: hDFCGF Assay for Matrix Metallopeptidase 1 (MMP1) Biomarker Activity (AID 2283064). The following applies: primary human foreskin fibroblasts; actives raise or lower the signal. An outline of the steps: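 MMP1 levels quantified by ELISA 24 h after dosing human dermal fibroblast cultures, with parallel SRB total-protein staining for overt cytotoxicity. Data fitted in both directions against DMSO baseline.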

Read-out in assay [14]: Vascular cell adhesion molecule 1 (VCAM1), VCAM1 (gene 7412)
Briefly: BSK_hDFCGF_VCAM1: BioMAP Diversity Plus: hDFCGF Assay for Vascular cell adhesion molecule 1 (VCAM1) Biomarker Activity (AID 2283065).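 On AC50: VCAM-1 protein level quantified by ELISA after 24 h chemical exposure.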 The following applies: primary human foreskin fibroblasts; actives raise or lower the signal. An outline of the steps:
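Primary human foreskin fibroblasts (hDFCGF system) were dosed with chemical and VCAM-1 was measured by ELISA 24 h later. Bidirectional curve fitting used DMSO as negative control and activity baseline.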

Read-out in assay [15]: Plasminogen activator inhibitor-1 (PAI1), SERPINE1 (gene 5054)
Description: BSK_hDFCGF_PAI1: BioMAP Diversity Plus: hDFCGF Assay for Plasminogen activator inhibitor-1 (PAI1) Biomarker Activity (AID 2283066). The following applies: primary human foreskin fibroblasts; actives raise or lower the signal. Put shortly:
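ELISA readout of PAI-1 from primary human skin fibroblast cultures, 24 h after compound addition. Gain or loss of signal was fitted bidirectionally against DMSO baseline.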

Read-out in assay [16]: Intercellular Adhesion Molecule 1 (ICAM1), ICAM1 (gene 3383)
Briefly: BSK_KF3CT_ICAM1: BioMAP Diversity Plus: KF3CT Assay for Intercellular Adhesion Molecule 1 (ICAM1) Biomarker Activity (AID 2283067). Conditions: primary human keratinocytes with fibroblasts; actives raise or lower the signal. Put shortly: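 Human keratinocyte plus foreskin fibroblast primary co-culture was exposed to chemical for 24 h. ICAM-1 was then quantified by ELISA, and the data were fit bidirectionally against DMSO as the negative control and baseline.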

Read-out in assay [17]: Interferon-gamma inducible Protein 10 (IP10), CXCL10 (gene 3627)
Briefly: BSK_KF3CT_IP10: BioMAP Diversity Plus: KF3CT Assay for Interferon-gamma inducible Protein 10 (IP10) Biomarker Activity (AID 2283068). The following applies: primary human keratinocytes with fibroblasts; actives raise or lower the signal. An outline of the steps:
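ELISA read-out of IP-10 after 24 h chemical dosing of human skin primary co-culture (keratinocytes, foreskin fibroblasts). Gain or loss of signal relative to DMSO, bidirectional curve fit.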

Assay [18] in a line: BSK_KF3CT_SRB: Viability Assessment in the BioMAP Diversity Plus: KF3CT Assay (AID 2283069). Conditions: primary human keratinocytes with fibroblasts. An outline of the steps: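 Cytotoxicity was gauged by SRB staining (0.1% SRB, 10% TCA fixation, 560 nm) of parallel cultures at 24 h. The cells were primary human skin keratinocytes co-cultured with fibroblasts, and activity was fitted in both directions against DMSO.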

Read-out in assay [19]: Interleukin-1 alpha (IL1a), IL1A (gene 3552)
Description: BSK_KF3CT_IL1a: BioMAP Diversity Plus: KF3CT Assay for Interleukin-1 alpha (IL1a) Biomarker Activity (AID 2283070). Conditions: primary human keratinocytes with fibroblasts; actives raise or lower the signal. An outline of the steps:
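IL-1a was detected by ELISA 24 h after chemical treatment of a co-culture of human skin keratinocytes and foreskin fibroblasts. Gain or loss of signal was fitted against the DMSO baseline.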

Read-out in assay [20]: TIMP metallopeptidase inhibitor 1 (TIMP1), TIMP1 (gene 7076)
Briefly: BSK_hDFCGF_TIMP1: BioMAP Diversity Plus: hDFCGF Assay for TIMP metallopeptidase inhibitor 1 (TIMP1) Biomarker Activity (AID 2283062). The following applies: primary human foreskin fibroblasts; actives raise or lower the signal. Put shortly:
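Primary human foreskin fibroblasts in the hDFCGF system were dosed with compound for 24 h, then TIMP-1 was measured by ELISA. Activity was fitted bidirectionally relative to DMSO control; parallel SRB staining assessed cytotoxicity.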

Structures are written as SMILES. The source made the active and inactive calls. How the source made its calls: active means hit-call score of the fitted dose curve at least 0.9, where 1 is the maximum; inactive means score below 0.9.

For the compound `COP(=O)(NC(C)=O)SC` (stereo not given), the result in assay [1], in assay [2], in assay [3], in assay [4], in assay [5] and in assay [6] was inactive. In addition, the result in [7], in assay [8], in assay [9], in assay [10], in assay [11] and in [12] was inactive. The outcome in assay [13], in [14], in assay [15], in [16], in assay [17] and in assay [18] was inactive. In assay [19], the outcome was inactive.
For the compound `O=c1ccc(=O)[nH][nH]1`, the result in assay [1], in [2], in assay [3], in assay [4], in assay [5] and in assay [6] was inactive. Also, the outcome in assay [7], in assay [8], in assay [9], in [10], in assay [11] and in assay [20] was inactive. Also, the outcome in assay [12], in assay [13], in assay [14], in assay [15], in assay [16] and in assay [17] was inactive. The result in [18] and in [19] was inactive.
For `Cc1cc(C2CC2)nc(Nc2ccccc2)n1`, the AC50 in assay [1] is 27.8 µM (active); in assay [3], 6.65 µM (active); in assay [9] it was 15 µM (active); in assay [17] it was 20 µM (active). In addition, the result in assay [2], in assay [4], in assay [5], in [6], in assay [7] and in [8] was inactive. Further, the outcome in assay [10], in assay [11], in assay [20], in assay [12], in [14] and in assay [15] was inactive. Moreover, the result in assay [16], in [18] and in assay [19] was inactive.
Consider `CCC(CC)Nc1c([N+](=O)[O-])cc(C)c(C)c1[N+](=O)[O-]`, for which the concentration at half-maximal activity (AC50) was 16.3 µM (active) in [1]; 20 µM (active) in assay [3]; 29.2 µM (active) in assay [9]; 13.5 µM (active) in assay [10]; 11.8 µM (active) in [12]; 6.93 µM (active) in assay [13]. Further, the figures for the AC50 in [14] and in assay [17] were 11.9 µM (active) and 13.8 µM (active), respectively. In addition, the result in assay [2], in assay [4], in [5], in assay [6], in [7] and in [8] was inactive. For the same compound, the outcome in assay [11], in assay [15], in [16], in assay [18] and in assay [19] was inactive.
In the case of `CCc1cccc(CC)c1N(COC)C(=O)CCl`, the outcome in [1], in assay [2], in assay [4], in [5], in assay [7] and in [8] was inactive. In addition, the result in [20], in assay [13], in assay [15], in assay [16], in assay [17] and in assay [18] was inactive. The outcome in assay [19] was inactive. Also, the AC50 in assay [3] is 11.2 µM (active); in [6] it was 11.1 µM (active); in assay [9], 13.8 µM (active); in [10], 18.9 µM (active); in [11] it was 24 µM (active); in assay [12], 10.1 µM (active). In addition, the AC50 in [14] was 8.35 µM (active).
As to `CCOP(=O)(NC(C)C)Oc1ccc(SC)c(C)c1` (stereo not given), the result in [1], in assay [2], in assay [3], in [4], in assay [5] and in [6] was inactive. Further, the outcome in assay [7], in assay [8], in assay [9], in [10], in [11] and in [12] was inactive. Also, the outcome in assay [14], in assay [15], in assay [16], in assay [17], in assay [18] and in assay [19] was inactive.

(Values after PubChem BioAssay (EPA / NIEHS).)
